# Test results published in the supplement of paper PMC12636033.
# ± gives the standard deviation of the averaged measurements. In all, about 33,000 sequences were measured (“E-score (rank enrichment, -0.5 to 0.5)”: median about -0.0043, highest 2% from about 0.24 on). What follows is part of a selection rich in the highest values, with near analogues and random picks from the rest.
# Tested on: 2Sp-muMax20 (muMax20 with two 2,6-bis(methyl)pyridine Cys staples)
# Assay: PBM 8-mer E-score (E-score (rank enrichment, -0.5 to 0.5)); higher = stronger preferential binding
# Procedure: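 Protein binding microarray (universal PBM chip covering all 10-mers in fixed probe flanks) with chemically synthesized human Max(13-93) bHLH-LZ analogs (not full-length Max) bearing noncanonical residues (hArg, Tha, Aib, Nle at 65) and aromatic Cys staples. Read-out per 8-mer (and its reverse complement): E-score (rank-based enrichment, -0.5 to 0.5) and Z-score of median probe intensity.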
row,Sequence,PBM 8-mer E-score
1,GTGTACAA,0.198 ± 0.029
2,GTGTAATA,0.162 ± 0.042
3,ATAATATG,0.185 ± 0.062
4,TAATATGA,0.135 ± 0.072
5,CAACCTCC,-0.00017 ± 0.065
6,GTCGCGAC,0.314 ± 0.014
7,ATATACGG,0.0505 ± 0.015
8,CTATTCTA,0.227 ± 0.043
9,ATAAATAC,0.264 ± 0.019
10,ATCCCCTC,0.215 ± 0.038
11,ACGTGCAC,0.273 ± 0.051
12,ACAAACGC,-0.0614 ± 0.035
13,AAGCGCTA,0.0638 ± 0.1
14,AGCTTATA,0.249 ± 0.15
15,ATTATAAT,0.169 ± 0.1
16,ACACCGAG,-0.219 ± 0.031
17,CTCATGAG,0.319 ± 0.028
18,ATGTATCC,-0.111 ± 0.0078
19,CGGACAAA,-0.0707 ± 0.0079
20,CAAATGCA,0.064 ± 0.011
21,ATTGTATC,0.254 ± 0.043
22,AACAATAC,0.263 ± 0.0036
23,CCGAAGCA,0.0942 ± 0.036
24,GGCCGTAC,0.0557 ± 0.032

row,Sequence,PBM 8-mer E-score
1,CTTTAAAC,0.0827 ± 0.097
2,TCTGAAAA,-0.037 ± 0.13
3,AGTCTCTA,0.0513 ± 0.038
4,GGCCTAGA,-0.101 ± 0.039
5,GCGTGCAC,0.204 ± 0.017
6,ATTTGAAG,0.0351 ± 0.054
7,ACCACGTC,-0.0398 ± 0.011
8,ATTAGCTC,0.0373 ± 0.031
9,GTGTCATA,0.248 ± 0.042
10,GCGCATCA,0.0862 ± 0.011
11,ATTGTCTC,-0.126 ± 0.07
12,ATAGCCGA,-0.00055 ± 0.0078
13,ATCATTAA,0.0844 ± 0.0038
14,CATGCTCG,0.116 ± 0.052
15,ACAAGGGG,0.0199 ± 0.047
16,CACGCGAG,0.26 ± 0.025
17,GTAAAACA,0.174 ± 0.056
18,AAAGGCCG,0.281
19,GATGTTTA,0.0541 ± 0.02
20,ATACTGAC,0.0362 ± 0.0098
21,ACAAGTCA,0.0779 ± 0.031
22,ATCATGAG,0.0344 ± 0.13
23,ATTATACG,0.125 ± 0.014
24,CCGGGCTA,-0.277 ± 0.0046

row,Sequence,PBM 8-mer E-score
1,ACGTGGAA,0.188 ± 0.014
2,ATGAGGGG,0.24 ± 0.05
3,ATATCAAT,0.172 ± 0.089
4,ACGTGGAC,0.208 ± 0.053
5,GGGTGGGA,0.297 ± 0.0041
6,CGATGTGA,0.0746 ± 0.018
7,CCATATCA,0.114 ± 0.071
8,CAATTGGC,0.244 ± 0.016
9,CCCACCCC,0.332 ± 0.046
10,CATACTAC,0.0746 ± 0.039
11,TACCCTGA,0.0285 ± 0.0041
12,GTATCAGA,-0.0699 ± 0.043
13,AAACATAG,0.0784 ± 0.084
14,GTCAAATA,0.163 ± 0.093
15,TCACCCAA,0.143 ± 0.0019
16,TATATTAA,0.211 ± 0.059
17,CTACCCTC,0.0414 ± 0.062
18,ATATATAT,0.116 ± 0.091
19,CCATTATA,0.257 ± 0.045
20,GCGCGCAC,0.203 ± 0.035
21,ACAAACTA,0.115 ± 0.0062
22,AAAATTAA,0.126 ± 0.057
23,CGCGGGGA,0.00762 ± 0.0032
24,ACTGCTTC,-0.0855 ± 0.012

row,Sequence,PBM 8-mer E-score
1,GAATAAAA,0.0399 ± 0.044
2,ATGTAGAA,0.246 ± 0.053
3,GAACGTGA,-0.0484 ± 0.032
4,GTCCTTGA,-0.198 ± 0.017
5,ATTACCCG,-0.0469 ± 0.081
6,TCCCATAA,0.0959 ± 0.053
7,CATTATAA,0.246 ± 0.1
8,AGTATATG,0.125 ± 0.12
9,ATACAAAA,0.359 ± 0.0063
10,CTAACATC,0.0136 ± 0.022
11,AAAATCAA,-0.044 ± 0.037
12,ATTGAGGC,0.167 ± 0.021
13,ATTCATTA,0.176 ± 0.007
14,ATAAAAGG,0.0278 ± 0.023
15,AGATTGGG,0.236 ± 0.005
16,CTGGGTCA,-0.0254 ± 0.017
17,ATGCATGG,0.13 ± 0.055
18,CCCTTTTC,-0.0442 ± 0.061
19,CTGGTAGC,-0.131 ± 0.011
20,ATACACCC,-0.00554 ± 0.027
21,ATTATACA,0.0914 ± 0.033
22,GTAAGTTA,0.0283 ± 0.0067
23,ACATAGAC,0.115 ± 0.034
24,AATTAATA,0.285 ± 0.03
